In PubChem BioAssay:
Calls of active or inactive are those of the source. Unless noted, no rule for the calls is given here.

Columns and labels:
[1] = system: XIP peptide (Xip251-270) binding; test: XIP fragment 251-270 binding compounds – biochemical, small-molecule microarray, fluorescence 635/667 nm, 0.1 µg/mL protein, primary screen (AID 1182); settings: fluorescent protein binding, 635 nm, higher = more signal, called active from +8 up or from −8 down
XIP peptide (Xip251-270) = test: compounds binding XIP fragment 251-270 – biochemical, small-molecule microarray, fluorescence 635/667 nm, 0.5 µg/mL protein, primary screen (AID 1183); settings: fluorescence 635 nm, higher = more signal
[2] = blood-stage malaria parasite viability loss – strain 3D7, DAPI fluorescence, 100 nL, primary screen (AID 1184);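 also: parasites grown inside human red blood cells in medium with human serum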; settings: P. falciparum 3D7 growth, 3 d, higher = more signal
[3] = target: Homeobox protein Hox-A13 (Mus musculus) (UniProt Q62424); test: disruptors of Hoxa13 oligonucleotide interaction – biochemical, fluorescence polarization, labeled oligonucleotide, primary screen (AID 1185); settings: Hoxa13:DNA binding, 15 min, higher = more signal, called active from +8 up or from −8 down
[4] = blockers of DNA damage checkpoint Chk1 activation – imaging, HeLa, hydroxyurea, phospho-Chk1 antibody, percent positive cells, primary screen (AID 1186); settings: hydroxyurea-induced phospho-Chk1 immunofluorescence imaging, higher = more signal
[5] = blockers of DNA damage checkpoint Chk1 activation – imaging, HeLa, hydroxyurea, phospho-Chk1 nuclear intensity, primary screen (AID 1187); settings: hydroxyurea-induced phospho-Chk1 immunofluorescence imaging, higher = more signal

Chain of Homeobox protein Hox-A13 (Mus musculus) (Q62424 whole entry, looked up): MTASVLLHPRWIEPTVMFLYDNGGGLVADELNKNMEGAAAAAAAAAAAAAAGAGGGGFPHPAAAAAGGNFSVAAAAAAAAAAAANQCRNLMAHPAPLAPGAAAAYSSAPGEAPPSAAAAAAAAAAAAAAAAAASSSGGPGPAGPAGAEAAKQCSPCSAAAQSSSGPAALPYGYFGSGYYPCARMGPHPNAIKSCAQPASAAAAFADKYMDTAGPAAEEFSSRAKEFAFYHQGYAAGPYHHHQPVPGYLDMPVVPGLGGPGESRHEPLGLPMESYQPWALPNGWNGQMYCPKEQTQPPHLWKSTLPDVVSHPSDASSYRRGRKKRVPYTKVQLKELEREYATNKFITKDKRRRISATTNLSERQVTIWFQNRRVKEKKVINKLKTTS

Structure (SMILES)	composite z-score [1]	composite z-score (XIP peptide (Xip251-270))	z-score [2]	z-score [3]	z-score [4]	z-score [5]
C=CCOC(=O)[C@@H]1[C@H]2C(=O)O[C@H](c3ccccc3)[C@H](c3ccccc3)N2[C@H](c2ccc(OCCOC(=O)[C@@H]3C[C@@H]4C(=O)N[C@@H](Cc5ccccc5)C(=O)N4[C@@H]3c3cccc(OCCO)c3)cc2)[C@@]12C(=O)Nc1ccc(I)cc12	0.299 (inactive)	0.738	-1.69	-0.282 (inactive)	0.0948 (inactive)	0.608 (inactive)
CCOC(=O)C[C@H]1[C@H](OC(=O)Cc2ccc3c(c2)OCO3)[C@@H](NC(=O)C2CCCCC2)c2cc(OCCCO)ccc2N1C(=O)Cc1ccc(OC)cc1	-0.219 (inactive)	0.128	-0.383	-2 (inactive)	-0.585 (inactive)	-0.868 (inactive)
COCCOC(=O)N1C(=O)[C@@]2(c3cc(C#CC4(O)CCCCCC4)ccc31)[C@H](C(=O)N1CCCCCCC1)[C@H]1C(=O)O[C@H](c3ccccc3)[C@H](c3ccccc3)N1[C@@H]2c1ccccc1OCCO	-0.0713 (inactive)	0.762	-2.39	3.19 (inactive)	-0.0968 (inactive)	0.298 (inactive)
CCOC(=O)C1=CCC(C(C)(C)C)N(S(=O)(=O)c2ccc(C)cc2)C1 (stereo not drawn)	0.548 (inactive)	0.806	-0.797	-4.56 (inactive)	-1.42 (inactive)	-1.98 (inactive)
[N-]=[N+]=NCc1ccccc1C[C@]1(C(=O)NCCN2CCOCC2)N=C(c2ccc(OCCCO)cc2)O[C@H]1c1ccccc1N=[N+]=[N-]	0.281 (inactive)	0.614	-2.1	-1.02 (inactive)	-0.2 (inactive)	0.0241 (inactive)
O=C(CCN1CCOCC1)c1cccc(O)c1	1.55 (inactive)	0.421	-1.5	-2.35 (inactive)	-0.111 (inactive)	0.114 (inactive)
CC(C)N1C(=O)C[C@@](C(=O)NCc2ccccc2)(c2ccc([N+](=O)[O-])cc2)[C@H]1c1ccc(CO)cc1	0.168 (inactive)	0.524	-0.688	-1.27 (inactive)	-0.293 (inactive)	-0.128 (inactive)
CN1C=C(C(=O)OCCS(C)(=O)=O)C(C(=O)OCCS(C)(=O)=O)=CC(CCCO)=CC1C1CC1 (stereo not drawn)	1.7 (inactive)	0.01	-0.766	-5.26 (inactive)	-1.31 (inactive)	-0.118 (inactive)
COC(=O)[C@@]1(Cc2ccc(OC)cc2)[C@H]2c3cc(C(=O)N4CCCC4)n(CCc4c[nH]c5cc(F)ccc45)c3C[C@H]2CN1C(=O)c1ccccc1	1.31 (inactive)	0.687	-1.66	0.828 (inactive)	0.527 (inactive)	0.598 (inactive)
O=C1OCCC=C[C@H]2OC34C=CCN(c5ccc6ccccc6c5)C(=O)[C@H]3N(CCCCCO)C(=O)[C@@H]4C12 (stereo partly drawn)	0.427 (inactive)	0.385	0.405	-5.5 (inactive)	-0.202 (inactive)	0.891 (inactive)
CCCCC=C[C@@H](NC(=O)c1cccs1)c1ccccc1	-0.0837 (inactive)	-0.513	-0.414	-3.05 (inactive)	-0.483 (inactive)	-0.695 (inactive)
CC(C)OC(=O)CC(=O)CC(O)c1ccc(C#N)cc1 (stereo not drawn)	3.17 (inactive)	0.21	0.393	-0.306 (inactive)	-1.26 (inactive)	-1.44 (inactive)
Cc1ccccc1C(O)C1C=CC2C(=O)N(C)C(=O)C2N1Nc1ccccc1 (stereo not drawn)	0.381 (inactive)	0.632	1.11	-3.24 (inactive)	0.251 (inactive)	-0.594 (inactive)
COC(=O)C(CC#Cc1ccc2c(c1)[C@]1(C(=O)N2)[C@H](c2ccc(OCCO)cc2)N2[C@H](c3ccccc3)[C@H](c3ccccc3)OC(=O)[C@H]2[C@@H]1C(=O)NC[C@H](O)c1ccccc1)C(=O)OC	1.14 (inactive)	0.836	-1.79	-0.715 (inactive)	0.0415 (inactive)	0.364 (inactive)
CCCC[C@@H]1C[C@H]1[C@@H](NC(=O)c1ccc(-c2ccccc2)cc1)c1ccc(-c2ccccc2)cc1	0.0014 (inactive)	-0.532	-1.05	-1.24 (inactive)	0.558 (inactive)	0.394 (inactive)
COC(=O)C[C@H]1O[C@]2(C(=O)N(Cc3ccccc3)c3ccc(NC(C)=O)cc32)[C@@H](C)[C@@H]1[Si](C)(C)c1ccc(OC)cc1	0.337 (inactive)	0.27	-3.05	-3.04 (inactive)	0.918 (inactive)	0.536 (inactive)
COCC1=C2[C@@H](CCc3ccccc3)OB(O)C[C@@H]2[C@@H]2C(=O)N(Cc3ccccc3)C(=O)[C@@H]2C1	-0.653 (inactive)	-0.538	1.22	-7.4 (inactive)	0.141 (inactive)	0.381 (inactive)

Structure (SMILES)	composite z-score [1]	composite z-score (XIP peptide (Xip251-270))	z-score [2]	z-score [3]	z-score [4]	z-score [5]
COC(=O)c1ccc(C(O)C2C=CC3C(=O)N(C)C(=O)C3N2NC(=O)OC(C)(C)C)o1 (stereo not drawn)	3.49 (inactive)	0.789	0.926	-1.46 (inactive)	-0.0792 (inactive)	-0.0828 (inactive)
COCCOC(=O)N1C(=O)[C@@]2(c3ccccc31)[C@H](C(=O)NC[C@H](O)c1ccccc1)[C@H]1C(=O)O[C@H](c3ccccc3)[C@H](c3ccccc3)N1[C@@H]2c1ccc(OCCO)cc1	0.868 (inactive)	0.645	-2.02	-4.33 (inactive)	-0.293 (inactive)	-0.262 (inactive)
C=C(C(=O)CC[C@H](OC(C)=O)c1ccc(OCCO)cc1)C(C)C	0.0512 (inactive)	0.601	-2.57	-3.14 (inactive)	0.772 (inactive)	-0.0365 (inactive)
CCCNC(=O)[C@@]1(c2ccc([N+](=O)[O-])cc2)CC(=O)N(CC23CC4CC(CC(C4)C2)C3)[C@@H]1c1ccc(CO)cc1	0.462 (inactive)	0.424	0.0816	-4.89 (inactive)	-0.29 (inactive)	-0.683 (inactive)
C=CC(COC(C)=O)NS(=O)(=O)c1ccc(Br)cc1 (stereo not drawn)	0.264 (inactive)	0.231	1.95	-0.546 (inactive)	0.363 (inactive)	0.253 (inactive)
COCCOC(=O)N1C(=O)[C@@]2(c3cc(C#CCNC(N)=O)ccc31)[C@H](c1ccc(OCCO)cc1)N1[C@H](c3ccccc3)[C@H](c3ccccc3)OC(=O)[C@H]1[C@@H]2C(=O)N1CCc2cc(OC)c(OC)cc2C1	-0.254 (inactive)	0.229	-0.605	1.91 (inactive)	-0.102 (inactive)	0.15 (inactive)
COC(=O)[C@@]1(Cc2ccccc2N=[N+]=[N-])COC(c2ccc(OCCCO)cc2)=N1	1.25 (inactive)	0.66	-0.82	-5.06 (inactive)	0.428 (inactive)	0.135 (inactive)
O=c1oc(-c2ccccc2)nc2cc(Br)ccc12	-0.208 (inactive)	-0.0114	1.64	4.46 (inactive)	0.208 (inactive)	0.0639 (inactive)
O=C1O[C@@H](c2ccccc2)[C@@H](c2ccccc2)N2[C@@H](c3ccc(O)cc3)[C@]3(C(=O)Nc4ccc(C#CC5=CCCCC5)cc43)[C@@H](C(=O)O)[C@H]12	1.53 (inactive)	0.327	0.202	-5.46 (inactive)	-0.0372 (inactive)	0.277 (inactive)
C=CCC(OC(C)=O)[C@@H]1[C@@H](N(Cc2ccc(-c3ccccc3)cc2)C(=O)Cc2ccc(F)cc2)c2cc(OCCCO)ccc2N1C(=O)c1ccc2ccccc2n1 (stereo partly drawn)	-0.517 (inactive)	-0.32	-1.35	-1.5 (inactive)	0.344 (inactive)	-0.0849 (inactive)
CC(=O)NCCCC[C@@H]1NC(=O)[C@@H]2C[C@H](C(=O)NCCCCN(C)C)[C@H](c3ccc(O)cc3)N2C1=O	-0.308 (inactive)	-0.208	0.101	-0.795 (inactive)	-0.396 (inactive)	-0.291 (inactive)
C=CC[C@@]1(C(=O)O)N=C(c2ccc(OCCCO)cc2)O[C@@H]1c1ccccc1N=[N+]=[N-]	0.926 (inactive)	0.823	-0.814	-6.19 (inactive)	0.103 (inactive)	-0.0861 (inactive)
COCCOC(=O)N1C(=O)[C@@]2(c3cc(C#CCC(C(=O)OC)C(=O)OC)ccc31)[C@H](C(=O)N1CCCCCCC1)[C@H]1C(=O)O[C@H](c3ccccc3)[C@H](c3ccccc3)N1[C@@H]2c1ccc(OCCO)cc1	0.968 (inactive)	0.746	-1.79	-15.8 (active)	-0.479 (inactive)	-0.719 (inactive)
C=CCNC(=O)[C@@H]1[C@H]2C(=O)O[C@H](c3ccccc3)[C@H](c3ccccc3)N2[C@H](c2ccccc2OCCO)[C@@]12C(=O)Nc1ccc(C#CC3=CCCCC3)cc12	1.02 (inactive)	0.691	-2.17	1.71 (inactive)	0.0372 (inactive)	0.464 (inactive)
C=CCOC(=O)[C@H]1[C@@H]2C(=O)O[C@@H](c3ccccc3)[C@@H](c3ccccc3)N2[C@@H](c2ccc(OCCOC(=O)[C@@H]3C[C@@H]4C(=O)N5CCC[C@H]5C(=O)N4[C@@H]3c3ccc(O)cc3)cc2)[C@]12C(=O)Nc1ccccc12	0.188 (inactive)	0.838	-1.8	1.28 (inactive)	-0.788 (inactive)	-0.507 (inactive)
[N-]=[N+]=NCc1ccccc1C[C@]1(C(=O)O)N=C(c2ccc(OCCCO)cc2)O[C@H]1c1ccccc1	1.06 (inactive)	0.228	-0.296	-5.85 (inactive)	0.109 (inactive)	0.0605 (inactive)
